# Results reported in PubChem BioAssay (NCI).
# Compounds without any hit were thinned out: in the full panel of roughly 79,000, 15% have a hit. Values without a mark were called inactive. The source made the active and inactive calls. Cut-off read from the data, not from the text of the source: active = growth inhibition above about 70%; inactive = the rest.
# Key:
# [1] = NCI Yeast Anticancer Drug Screen. Data for the rad50 strain (AID 155);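 note: 0% = growth of vehicle-only cultures of the same strain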; conditions: S. cerevisiae rad50 strain growth inhibition, stronger effect = higher value
# Method in brief: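 DNA repair mutant yeast, compound exposure, growth read-out; inhibition is taken relative to vehicle.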
# [2] = NCI Yeast Anticancer Drug Screen. Data for the mec2-1 strain (AID 157); conditions: S. cerevisiae mec2-1 strain, stronger effect = higher value
# Method in brief: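 Test agents were screened against the mec2-1 yeast strain, with defined DNA repair or cell cycle alteration. Growth was scored as inhibition against vehicle-only controls.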
# [3] = NCI Yeast Anticancer Drug Screen. Data for the sgs1 mgt1 strain (AID 161);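 note: 0% = growth of cultures given vehicle only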; conditions: S. cerevisiae sgs1 mgt1 strain, stronger effect = higher value
# Method in brief: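 Test agents were incubated with a DNA-repair-mutant yeast strain. Growth was then read and compared against vehicle-treated controls.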
# [4] = NCI Yeast Anticancer Drug Screen. Data for the cln2 rad14 strain (AID 165);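 note: 0% = growth equal to vehicle treated cultures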; conditions: S. cerevisiae cln2 rad14 strain, stronger effect = higher value
# Method in brief: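 Growth of compound-exposed yeast (cln2 rad14 genotype) measured and expressed as inhibition relative to vehicle.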
# [5] = NCI Yeast Anticancer Drug Screen. Data for the bub3 strain (AID 167); conditions: S. cerevisiae bub3 mutant strain, stronger effect = higher value
# Method in brief: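 In this screen, a yeast mutant lacking normal mitotic checkpoint function is challenged with compound. Relative growth versus vehicle gives the inhibition value.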
# [6] = NCI Yeast Anticancer Drug Screen. Data for the mlh1 rad18 strain (AID 175); conditions: S. cerevisiae mlh1 rad18 strain growth inhibition, stronger effect = higher value
# Method in brief: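 In this whole-cell yeast screen, a strain with altered DNA damage repair is challenged with compound, and its growth is measured against matched vehicle-treated controls.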
# [7] = at 5.0 µM (retest, dose inferred, filed as 0.5)
# [8] = at 50.0 µM (retest, dose inferred, filed as 5.0)
SMILES,"growth inhibition [1, 7]","growth inhibition [1, 8]",growth inhibition ([1]; at 50.0 µM),"growth inhibition [2, 7]","growth inhibition [2, 8]",growth inhibition ([2]; at 50.0 µM),"growth inhibition [3, 7]","growth inhibition [3, 8]",growth inhibition ([3]; at 50.0 µM),"growth inhibition [4, 7]","growth inhibition [4, 8]",growth inhibition ([4]; at 50.0 µM),"growth inhibition [5, 7]","growth inhibition [5, 8]",growth inhibition ([5]; at 50.0 µM),"growth inhibition [6, 7]","growth inhibition [6, 8]",growth inhibition ([6]; at 50.0 µM)
CCNc1ccc2c(c1)Cc1ccccc1-2,45%,91% (active),95.2% (active),4%,38%,59.8%,62%,90% (active),96% (active),3%,73% (active),71.8% (active),-11%,33%,12.1%,27%,87% (active),90.7% (active)
CCCCn1cnc2c(SCc3ccc(F)cc3)nc(N)nc21,-1%,48%,46.3%,1%,59%,46.6%,-3%,16%,39.1%,-15%,49%,44.8%,0%,45%,90.1% (active),0%,30%,66.9%
COC(=O)c1[nH]c(=O)c(C#N)c(C(=O)OC)c1C(=O)c1ccc2ccccc2c1,-1%,31%,80.8% (active),-2%,20%,10.9%,-1%,25%,67.6%,7%,32%,20.3%,7%,41%,24.6%,12%,44%,80.8% (active)
CC(C)C(=O)OCC(C)(C)C1OCC(C)(C)C(C(C)C)O1 (configuration not stated),11%,-9%,-5.55%,97% (active),5%,-3.85%,12%,3%,-1.55%,-19%,-6%,9%,98% (active),0%,1.15%,88% (active),-13%,4.85%
Oc1c(I)cc(Cl)c2cccnc12,64%,96% (active),97.2% (active),63%,97% (active),98.3% (active),46%,97% (active),97.8% (active),72% (active),98% (active),96.8% (active),39%,96% (active),98.8% (active),74% (active),95% (active),98% (active)
CCOC(=O)C(C(=O)OCC)C1(c2ccccc2)OC(=O)c2ccccc21 (configuration not stated),0%,13%,0.55%,13%,27%,5.3%,-1%,21%,52.9%,-1%,17%,19.1%,-7%,-6%,8.8%,-4%,5%,-8.55%
O=CNc1ccc2c(c1)Cc1cc(NC=O)ccc1-2,-4%,81% (active),91% (active),-3%,25%,34.5%,18%,82% (active),91.4% (active),-34%,10%,-6.85%,2%,-9%,7.8%,14%,79% (active),74.2% (active)
O=C(CCN1CCCC1)c1ccc(Oc2ccc(F)cc2)cc1,28%,50%,69.8%,20%,48%,11.7%,31%,60%,47.2%,34%,68%,54.7%,31%,72% (active),49.4%,30%,56%,63.4%
c1cc[c]([Sn]([S]c2cccc3cccnc23)([S]c2cccc3cccnc23)[c]2ccccc2)cc1,98% (active),99% (active),96.8% (active),99% (active),100% (active),98% (active),98% (active),99% (active),98% (active),98% (active),98% (active),95.5% (active),98% (active),99% (active),95.9% (active),98% (active),99% (active),97.6% (active)
